Screening results deposited in PubChem by National Center for Advancing Translational Sciences (NCATS).
Sampled rows, rich in hits. Any-hit rate of the full collection: about 5.3%.
PNC inhibitor = perinucleolar compartment assembly inhibition | PC3M PTB-GFP, PNC prevalence imaging, 16 h; stronger effect = lower value | activity change (PNC), negative = inhibition, % at 10 µM | hit rate 3.1% among 140,000 | AID 2417;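 active = readout at or below -70, meaning at least 70% loss of cells showing the perinucleolar compartment, a nuclear body marking cancer cells; inconclusive = readout between -30 and a set limit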
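Read-out is percentage of cells bearing a perinucleolar compartment, from automated 20x imaging of fixed, Hoechst-stained PC3M PTB-GFP cells. Cells were seeded 4 h, then exposed 16 h to compound (23 nl of library stock) in duplicate plates.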
ALOX12 inhib = 12-hLO (ALOX12) enzyme inhibition; purified 12-hLO, xylenol orange hydroperoxide absorbance; hit rate 0.12% among 150,000; P18054; Potency, µM (highest dose often 57.1 µM), hits mostly inhibitors; note: nearly all actives have a fitted effect of over 55% in size
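Lipoxygenase turnover measured by absorbance at 573 and 405 nm after Fe-XO development. Human 12hLO 150 nM, arachidonate 40 uM, pH 7.0 Hepes buffer with detergent; 15 min compound preincubation, 30 min reaction.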
15-hLO-2 inh = 15-hLO-2 (ALOX15B) enzyme inhibition | O15296 | purified 15hLO-2, xylenol orange hydroperoxide absorbance | Potency, µM (highest dose often 57.1 µM), hits mostly inhibitors | hit rate 0.56% among 110,000 | AID 881; note: nearly all actives have a fitted effect of over 60% in size
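Screening format was qHTS against 50 nM purified 15hLO-2 in Hepes pH 7.5 with detergent. Activity follows hydroperoxide formation from 45 uM arachidonic acid, measured as 573:405 nm absorbance ratio of the ferric-xylenol orange complex.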
IMPase Li inh = membrane-permeable IMPase blocker, potentiated with lithium. hit rate 0.35% among 210,000. CHO-M1 cells, IP1 TR-FRET (IP-One), carbachol + lithium. AID 1457. Potency, µM (series often up to 59.4 µM), most hits filed as inhibitors;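 note: IP1 builds up when IMPase is blocked and the TR-FRET signal falls; nearly all actives have a fitted effect of over 50% in size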
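CHO-M1, 2000 cells/well, 16–30 h culture; cpd + low Li+, 30 min 37C; lysis with d2-IP1/Eu-anti-IP1 Ab, 10 min RT; TR-FRET 665/620 ratio and 620 channel; AC50 via Hill.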
HPGD block = inhibitors of human 15-hydroxyprostaglandin dehydrogenase (HPGD); P15428; purified HPGD, NADH fluorescence kinetic, PGE2 substrate; Potency, µM, usual class: inhibitors; hit rate 4.3% among 150,000; active = well fitted inhibition curve with a large enough effect, not every such curve was filed as active; inconclusive = small, poorly fitted or top-dose-only effect, or another doubt; inactive = no such curve, though single readings can be large or run the other way
Target sequence (P15428 whole entry, looked up): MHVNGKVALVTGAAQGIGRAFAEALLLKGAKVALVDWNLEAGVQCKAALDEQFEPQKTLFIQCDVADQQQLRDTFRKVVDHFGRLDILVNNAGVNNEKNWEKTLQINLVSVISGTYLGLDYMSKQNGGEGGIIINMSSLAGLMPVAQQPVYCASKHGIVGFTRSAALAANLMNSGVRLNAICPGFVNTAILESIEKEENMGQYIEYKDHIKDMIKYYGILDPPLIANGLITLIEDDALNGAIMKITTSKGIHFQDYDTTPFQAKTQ
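NADH formation kinetics: reaction with 30 uM PGE2 and 1 mM NAD+ (final), 20 nM enzyme, Tris-HCl pH 8 with Tween 20, after 15 min compound preincubation at room temperature. Fluorescence change, last versus first of five reads.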
IMPase cell inh = cell-permeable inhibitors of inositol monophosphatase (IMPase); 120,000 tested, under 10 active; AID 901; inhibition (IP1 accumulation), % at 46.1 µM; P97697; CHO-M1 cells, IP1 accumulation, HTRF TR-FRET ratio; active = well fitted curve in the direction sought with a large enough effect in the signal ratio, not every such curve was filed as active; inconclusive = small, poorly fitted or top-dose-only effect, or a change in a side signal; inactive = no such curve, though single readings can be large or run the other way; the % refers to the signal ratio;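 note: cells stimulated with carbachol in lithium chloride buffer; higher means more IMPase inhibition seen as more IP1 and lower FRET ratio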
Target sequence (P97697 whole entry, looked up): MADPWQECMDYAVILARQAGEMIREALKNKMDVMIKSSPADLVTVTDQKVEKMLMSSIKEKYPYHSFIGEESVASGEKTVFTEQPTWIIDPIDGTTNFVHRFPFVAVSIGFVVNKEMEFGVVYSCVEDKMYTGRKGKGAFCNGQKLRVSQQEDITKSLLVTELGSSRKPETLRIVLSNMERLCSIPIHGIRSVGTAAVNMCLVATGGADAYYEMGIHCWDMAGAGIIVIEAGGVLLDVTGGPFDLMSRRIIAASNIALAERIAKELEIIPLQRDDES
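In this qHTS, compounds (final up to 46 uM) act on CHO-M1 cells that are then activated through the M1 receptor with carbachol, in pH 7.4 buffer containing 50 mM LiCl, for 30 min. IP1 accumulation is quantified by the IP-One immunoassay.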
A number is an active result; - = inactive; ? = inconclusive; . = no result shown; [ ] = another dose, or the depositor's remark. Unless noted, calls come from the whole dose curve; as a rule, active = well fitted curve in the direction sought with a large enough effect; inconclusive = small, poorly fitted or top-dose-only effect, or another doubt; inactive = no such curve, though single readings can be large; an effect the other way counts as inactive or inconclusive.

SMILES	PNC inhibitor	ALOX12 inhib	15-hLO-2 inh	IMPase Li inh	HPGD block	IMPase cell inh
O=C1C(c2cc(=O)c3ccccc3[nH]2)=C(O)c2ccccc21	-	-	.	-	14.1µM	.
CCC1SC(CC)C(=O)N(CC(=O)Nc2ccc3c(c2)OCO3)C1=O (configuration not stated)	-	-	.	-	-	-
O=C(O)CCC(=O)NC1CCCCCCC1	-	-	-	-	-	-
COC(=O)/C(=C/c1cn(C)c2ccccc12)[N+](=O)[O-]	?	-	-	-	3.55µM	-
O=C(NCc1ccco1)C(=O)NCC(c1ccco1)N1CCOCC1 (configuration not stated)	.	.	.	-	.	.
O=C(COc1ccc2c(c1)CCC2)N1CCc2ccccc21	-81	-	-	-	-	-
O=C(OCn1nnc2ccccc2c1=O)C1CCCCC1	?	-	-	-	11.2µM	-
CCOC(=O)C1CCN(c2c(NCCCN3CCN(Cc4ccccc4)CC3)c(=O)c2=O)CC1	-	-	-	-	14.1µM	-
CCOc1ccccc1/C=C(/NC(=O)c1ccccc1)C(=O)N(CC)CC	-	-	.	-	-	-
O=C1CNC(=O)/C1=C/c1ccc(O)cc1	-	-	-	-	?	-
Cc1cccc(NC(=O)CCc2ccccc2)c1	.	.	.	-	.	.
CCOC(=O)C1CCN(C(=O)COc2ccc(Br)cc2)CC1	-97	-	-	-	-	-
O=C(O)c1cc(-c2ccco2)[nH]n1	-89	-	.	-	-	.
O=C(CSc1nnc(-c2cccnc2)n1C1CCCCC1)NC1CCCC1	-	-	.	-	22.4µM	-
Cc1ccc(S(=O)(=O)NC(CC(=O)NC2CCCC2)c2ccco2)cc1 (configuration not stated)	-	-	-[11.4 µM]	-	-	-[1.84 µM]
O=S(=O)(c1ccc(-c2ccccc2)cc1)N1CCOCC1	-	-	-	-	-	-
CNC(=S)NCC(O)c1ccc([N+](=O)[O-])cc1 (configuration not stated)	.	.	.	-	.	.
Cn1c(C(=O)N2CCCC2)cc2c(=O)n(C)c3ccccc3c21	-	-	-	-	22µM	-
O=C(C[C@@H](c1ccccc1)N1CCCCC1)c1ccccc1	.	-[11.4 µM]	-[11.4 µM]	-	?	.
C=CCn1c(COc2ccccc2F)nnc1SCC(=O)c1c[nH]c2ccccc12	-	-	.	-	-	-
CC(=O)N1CCN(CCN=CC2=C(O)CC(c3cccs3)CC2=O)CC1 (configuration not stated)	-	-	-	-	-	-
S=C(NCCc1ccc(Cl)cc1)Nc1ccc(Cl)cc1Cl	-	11µM	.	-	-	-
Cc1cccc(N(CC(=O)NCc2ccccc2)C(=O)Cn2nnc(-c3ccc(C)o3)n2)c1	-84	-	-	-	-	-
O=C(C1=C(O)C(=O)N(c2ncccn2)C1c1ccc(Cl)cc1)c1ccco1 (configuration not stated)	-	-	-	13µM	-	?
COc1ccc(S(=O)(=O)Nc2nnc(Cc3ccc(OC)c(OC)c3)s2)cc1	.	.	.	-	.	.
SMILES	PNC inhibitor	ALOX12 inhib	15-hLO-2 inh	IMPase Li inh	HPGD block	IMPase cell inh
Cc1ccc(/C=c2\sc3nc(-c4ccccc4Br)nn3c2=O)o1	?	-	-	-	20µM	-
O=C(NC(=S)N1CCN(c2ccc(Cl)cc2[N+](=O)[O-])CC1)c1cccs1	-112	-	.	-	-	-
O=C(c1cccc(F)c1)N1CCC[C@@]2(CCN(Cc3ccccc3)C2)C1	.	-	-	-	17.8µM	.
C[C@@H]1CC[C@H]2[C@H](C)C3[C@H](C[C@H]4[C@@H]5CC=C6C[C@@H](O)CC[C@@]6(C)[C@@H]5C[C@@H](O)[C@]34C)N2C1 (some centres not stated)	.	.	.	-	-	.
Cc1ccc(NC(=O)c2cc(C)n(-c3ccccc3)c2C)cc1	?	-	.	-	20µM	-
Cc1ccc([N+](=O)[O-])cc1NC(=S)NC(=O)C(C)(C)C	-	?	?	-	7.1µM	-
CCN(CC(=O)NC(C)C)C(=O)[C@H](C)NC(=O)c1ccc(Br)cc1	.	.	.	-	.	.
COc1c(S(=O)(=O)n2nc(C)cc2C)ccc(Cl)c1Cl	-	-	-	-	22.4µM	-
Cc1cc(C)nc(Sc2nc(Cl)nc(N(c3ccccc3)c3ccccc3)n2)n1	-	-	-	-	-	-
CN1CCN(C(CNS(=O)(=O)c2ccc(Cl)cc2)c2cccnc2)CC1 (configuration not stated)	-100	-	.	-	-	-
O=C(CCN1C(=O)c2ccccc2S1(=O)=O)NCc1ccco1	-	-	-	-	-	-
CCc1ccc(CCOc2ccc(CC3SC(=O)NC3=O)cc2)nc1 (configuration not stated)	.	-	-	-	-	.
O=C(CN1C(=O)CSc2ccccc21)N1CCc2ccccc21	-90	-	-	-	-	-
O=C(COC(=O)c1cc(S(=O)(=O)N2CCCCC2)ccc1N1CCOCC1)NCCc1ccc(F)cc1	.	.	.	-	.	.
CCN1CCN(C(=O)C2CCN(S(=O)(=O)c3cccc4cccnc34)CC2)CC1	-	-	-	-	-	-
O=C(Nc1ccc(Cc2ccncc2)cc1)c1cccc([N+](=O)[O-])c1	-	-	.	-	1.4µM	.
CC1(C)CC(=O)C2=C(C1)N(c1cccc(Cl)c1)C(=O)NC2(C(F)(F)F)C(F)(F)F	-80	-	.	-	-	.
COc1ccc(CCNC(=O)Cn2cnc3c(nnn3Cc3ccc(C)cc3)c2=O)cc1OC	-	-	.	?	-	-
CC(C)c1ccc(NC(=S)NC2CCN(Cc3ccccc3)CC2)cc1	-	-	.	-	-	-
CCSc1nnc2c(n1)OC(c1ccc(C)cc1)N(C(C)=O)c1ccccc1-2 (configuration not stated)	.	.	.	.	.	-
CN(C1CCCCC1)S(=O)(=O)Cc1ccccc1	-	-	?	-	18µM	-
CCOC(=O)c1c(C)c(C(=O)N2CCCCCC2)c(C)n1C	-	-	-	-	16µM	-
